One experiment has as its system IYD (gene 389434). As to the kind of experiment: CCTE_GLTED_hIYD: CCTE's human Iodotyrosine Deiodinase (xIYD) Inhibition Assay, Great Lakes Toxicology and Ecology Division (GLTED) Lab (AID 2284317).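 Further: cell-free human IYD enzyme made in baculovirus insect cells; iodide freed from monoiodotyrosine measured by cerium arsenite color change at 420 nm.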 An outline of the steps:
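hIYD: baculovirus-expressed human IYD deiodinated monoiodotyrosine for 3 h with test chemical; free iodide was measured by Sandell-Kolthoff absorbance at 420 nm and normalized to MNT and DMSO/NaOH controls.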

The next experiment deals with TTR (gene 7276). As to the kind of experiment: CCTE_GLTED_hTTR_0.5uM: CCTE's human Transthyretin (hTTR) Inhibition Assay, with 0.5uM TTR, Great Lakes Toxicology and Ecology Division (GLTED) Lab (AID 2284320; active means hit-call score of the fitted dose curve at least 0.9, where 1 is the maximum; inactive means score below 0.9). The gist of the method: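 Cell-free displacement assay in which human TTR at 0.5 uM was incubated with test chemical for 2 h. Displacement of the ANSA probe was read by fluorescence at 380 nm excitation/475 nm emission. Loss of signal was fitted in the positive direction versus DMSO.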

Experiment [1] can be described thus: CCTE_Deisenroth_5AR_NBTE_acceptor: CCTE's 5alpha-reductase NanoBRET Target Engagement Assay - Autofluorescence Screen, Deisenroth Lab (AID 2284321; active means hit-call score of the fitted dose curve at least 0.9, where 1 is the maximum; inactive means score below 0.9;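 further: compound fluorescence in the acceptor channel under 460 nm excitation flags autofluorescence artifacts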). The settings on record: actives raise or lower the signal. The gist of the method: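 Autofluorescence counter-screen: chemicals at an assumed nominal 100 uM in DMSO were scanned in three independent runs with 460 nm excitation. Gain or loss of acceptor signal was fitted bidirectionally against DMSO.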
In general terms: Bioluminescence resonance energy transfer reports proximity on the nanometre scale.

The next experiment has as its system SRD5A2 (gene 6716). As to the kind of experiment: CCTE_Deisenroth_5AR_NBTE_ratio: CCTE's 5alpha-reductase NanoBRET Target Engagement Assay - Ratio, Deisenroth Lab (AID 2284322; active means hit-call score of the fitted dose curve at least 0.9, where 1 is the maximum; inactive means score below 0.9). The settings on record: actives raise or lower the signal. An outline of the steps: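 HEK293T transiently expressing SRD5A2-NanoLuc; cells exposed to chemical (8-point, 10 nM - 29.9 uM) for 5 h total, testosterone tracer added for final 2 h. NanoBRET acceptor/donor ratio (650/460 nm), bidirectional fit vs DMSO.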

Experiment [2] can be described thus: VALA_TUBHUV_Agonist_CellCount: Viability Assessment in the VALA Sciences human Umbilical Vein Endothelial Tubule Formation (TUBHUV) Agonism Assay (AID 2284309). The gist of the method: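 HUVEC co-cultured 1:3 with HDF for 3 days in 10 ng/ml VEGF, then compounds added in VEGF medium for a further 3 days (72 h). Nuclear-stain/CD31 imaging cell count. Positive-direction fit versus 0.1% DMSO vehicle.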

The nature of experiment [3]: VALA_TUBIPS_Agonist_TubuleLength: VALA Sciences human iPS-derived Endothelial Tubule Formation (TUBIPS) Agonism Assay (AID 2284311). An outline of the steps:
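Human iPS-derived endothelial cells were exposed to compound for 72 h. Tubule formation was imaged by high-content fluorescence and scored as gain of signal relative to DMSO vehicle (agonist mode).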

The nature of experiment [4]: VALA_TUBIPS_Antagonist_TubuleLength: VALA Sciences human iPS-derived Endothelial Tubule Formation (TUBIPS) Antagonist Assay (AID 2284313). An outline of the steps:
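Cells grown 3 days with 10 ng/ml VEGF, then exposed to compounds in VEGF medium for another 3 days. After fixation, nuclear stain and CD31 immunofluorescence imaging gave mean total tubule length against 0.1% DMSO; suramin (100 uM) inhibition control.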

A short description of experiment [5]: VALA_MIGHUV2_CellCount: Viability Assessment in the VALA Sciences human Umbilical Vein Endothelial Cell Migration (MIGHUV) Assay, Area of Scratch Wound after Recovery (AID 2284314). The gist of the method:
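Scratch-wounded HUVEC monolayers received test chemical within 30 min, 6-point concentration response in triplicate, 0.1 % DMSO vehicle. After 24 h wound recovery, fixed cells were Hoechst-stained and nuclei imaged; loss of signal versus DMSO indicates reduced viability.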

A short description of experiment [6]: VALA_MIGHUV2_Bcatenin: VALA Sciences human Umbilical Vein Endothelial Cell Migration (MIGHUV) Assay, Nuclear Translocation of beta-Catenin after Recovery (AID 2284315). An outline of the steps:
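HUVEC (4000 cells/well) scratch-wounded, dosed within 30 min over 6 concentrations in triplicate, recovered 24 h. After fixation, Hoechst and anti-beta-catenin immunofluorescence imaged for nuclear CTNB. Gain of signal versus 0.1% DMSO.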

Experiment [7] in a line: VALA_MIGHUV2_WoundArea: VALA Sciences human Umbilical Vein Endothelial Cell Migration (MIGHUV) Assay, Area of Scratch Wound after Recovery (AID 2284316). An outline of the steps:
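HUVEC seeded at 9000 cells/well, scratched after 24 h; test chemical added within 30 min, 6-point concentration response in triplicate (0.1% DMSO vehicle). After 24 h wound recovery, cells fixed and Hoechst-stained nuclei in wound area imaged; Cytochalasin D reference control.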

A short description of experiment [8]: TAMU_PeakParms_SingleDonor1434_Asystole: Texas A&M University (TAMU) 1.5-hr Human Induced Pluripotent Stem Cell (iPSC)-derived Cardiomyocytes Calcium (Ca+2) Flux Assay for Cardiotoxicity: Asystole (quiescence of beating) (AID 2284328). The gist of the method: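 Average Ca2+-flux peak frequency (beats/s) was recorded in single-donor iPSC-derived cardiomyocytes after 90 min exposure (0.2–100 uM final, 0.5% DMSO). Asystole POD set as EC95 against DMSO, no preprocessing.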

The nature of experiment [9]: VALA_TUBIPS_Antagonist_CellCount: Viability Assessment in the VALA Sciences human iPS-derived Endothelial Tubule Formation (TUBIPS) Antagonism Assay (AID 2284335).
Experiment [10] is described as follows: VALA_MIGHUV1_ScratchOnly_WoundArea: VALA Sciences human Umbilical Vein Endothelial Cell Migration (MIGHUV) Assay, Area of Scratch Wound Inhibited Recovery (AID 2284336). The gist of the method:
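HUVEC monolayers (9000 cells/well) were scratched after 24 h, dosed within 30 min (six concentrations, triplicate, 0.1% DMSO), allowed 24 h recovery, then fixed. Hoechst-stained nuclei in the wound imaged; cytochalasin D as reference.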

Experiment [11] can be described thus: VALA_TUBHUV_Agonist_TubuleLength: VALA Sciences human Umbilical Vein Endothelial Tubule Formation (TUBHUV) Agonism Assay (AID 2284337). An outline of the steps:
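HUVEC co-cultured with fibroblasts (1:3) 3 days in 10 ng/ml VEGF, then 3 days with compound plus VEGF; 0.1 % DMSO neutral control. Fixed, nuclear and CD31 stained; tubule length by fluorescence imaging.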

A short description of experiment [12]: CCTE_Mundy_HCI_iCellGluta_NOG_NeuriteLength: CCTE's Neurite Outgrowth Assay in iCellGluta cells for Neurite Length, Mundy Lab (AID 2284318). An outline of the steps: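 Automated high-content imaging of betaIII-tubulin (Alexa Fluor-488) and Hoechst-stained cells gave neurite length, normalized to the DMSO baseline.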
A short description of experiment [13]: IUF_NPC2-5_cytotoxicity_72hr: Cytotoxicity Assessment at 72 hours in the Leibniz Research Institute for Environmental Medicine (IUF) Neural Progenitor Cell Migration and Differentiation Assay for Cytotoxicity (NPC2-5) (AID 2284306).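 Further: LDH release into supernatant measured by resorufin fluorescence marking membrane damage.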 The gist of the method:
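Membrane integrity loss was scored from fluorescence (RFU) of resorufin generated by LDH in culture supernatant, 72 h after dosing. Differentiating human progenitor spheres received seven serial compound concentrations alongside a solvent control.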

Experiment [14] in a line: IUF_NPC2-5_cytotoxicity_120hr: Cytotoxicity Assessment at 120 hours in the Leibniz Research Institute for Environmental Medicine (IUF) Neural Progenitor Cell Migration and Differentiation Assay (NPC2-5) (AID 2284307). An outline of the steps:
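Human fetal (GW 16-19) neural progenitor spheres (0.3 mm) plated on poly-D-lysine/laminin in N2 differentiation medium, exposed 120 h with half-medium renewal at day 3; 7 concentrations plus solvent control, DMSO ≤0.1%. LDH release in supernatant read by resorufin fluorescence.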

Experiment [15] in a line: IUF_NPC2-5_cell_number_120hr: Cell Number Assessment at 120 hours in the Leibniz Research Institute for Environmental Medicine (IUF) Neural Progenitor Cell Migration and Differentiation Assay (NPC2-5) (AID 2284308; active means hit-call score of the fitted dose curve at least 0.9, where 1 is the maximum; inactive means score below 0.9;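 further: count of Hoechst-stained nuclei in migration zone around plated human neural progenitor spheres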). The gist of the method: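 Human fetal neural progenitor spheres (0.3 mm) plated on poly-D-lysine/laminin in N2 differentiation medium, exposed five days across 7 concentrations with half-medium refresh at day 3. Hoechst-positive nuclei counted in migration area at 120 h, relative to DMSO.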

Experiment [16] can be described thus: IUF_NPC2-5_viability_120hr: Viability Assessment at 120 hours in the Leibniz Research Institute for Environmental Medicine (IUF) Neural Progenitor Cell Migration and Differentiation Assay (NPC2-5) (AID 2284312; active means hit-call score of the fitted dose curve at least 0.9, where 1 is the maximum; inactive means score below 0.9). The gist of the method: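 Alamar blue resorufin fluorescence read after 5 days of differentiation, with compound present from day 0 and replenished at day 3. Primary hNPC spheres on laminin-coated plates, 37C; seven concentrations plus solvent control, fitted against DMSO.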

The nature of experiment [17]: IUF_NPC1_cytotoxicity_72hr: Cytotoxicity Assessment at 72 hours in the Leibniz Research Institute for Environmental Medicine (IUF) Neural Progenitor Cell Proliferation Assay (NPC1) (AID 2284332).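 Further: rising LDH signal means more cytotoxicity.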 The gist of the method: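 Human fetal neural progenitor spheres (0.3 mm) in EGF/FGF proliferation medium, 37C, exposed 72 h without renewal. LDH release in supernatant read by resorufin fluorescence; gain of signal scored relative to dynamic range.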

Molecules are shown by their SMILES. Inconclusive results are not listed. Activity calls are given as the source filed them. How the source made its calls, unless noted: active means hit-call score of the fitted dose curve at least 0.9, where 1 is the maximum; inconclusive means response in the unintended direction; inactive means score below 0.9.

This passage reports AC50 and outcome results from PubChem BioAssay (EPA / NIEHS).

A word on the AC50: it is the concentration at which the activity in the assay is half-maximal.

On to `O=C(O)C(F)(F)C(F)(F)C(F)(F)C(F)(F)C(F)(F)C(F)(F)C(F)(F)C(F)(F)C(F)(F)C(F)(F)F`, for which the AC50 is 51.3 µM (active) in the experiment on IYD (gene 389434) and 1.98 µM (active) in the experiment on TTR (gene 7276). Moreover, the outcome (in [1]; with SRD5A2 (gene 6716)) was inactive.
In the case of `C=CC#N`, the molecule was classed as inactive with IYD (gene 389434).
Consider `CC(C)(C)c1cc(O)ccc1O`, for which the AC50 in experiment [2] is 11 µM (active); in experiment [5] it was 74.3 µM (active); in [6], 82.8 µM (active); in [7] it was 73 µM (active); in experiment [11] it was 56 µM (active). The call in experiment [3], in experiment [4], in [8], in [9] and in [10] was inactive.
As to `O=C1C2(Cl)C3(Cl)C4(Cl)C(Cl)(Cl)C5(Cl)C3(Cl)C1(Cl)C5(Cl)C24Cl` (centres undefined), the concentration at half-maximal activity (AC50) was 40.1 µM (active) in the experiment on IYD (gene 389434) and 15 µM (active) in experiment [12].
`CC(C)(c1ccc(OCC2CO2)cc1)c1ccc(OCC2CO2)cc1` (centres undefined): the outcome (with IYD (gene 389434); in experiment [1]; with SRD5A2 (gene 6716)) was inactive.
In the case of `CC(C)(C)CC(C)(C)c1ccc(O)cc1`, in the experiment on IYD (gene 389434), the concentration at half-maximal activity (AC50) is 66.8 µM (active).
Turning to `CC(=O)[O][Hg][c]1ccccc1`, the values for the concentration at half-maximal activity (AC50) (in experiment [1]; in the experiment on SRD5A2 (gene 6716)) were 25.3 µM (active) and 50 µM (active), respectively.
Regarding `CCC(C)(C)c1ccc(O)c(C(C)(C)CC)c1`, in the experiment with IYD (gene 389434), the AC50 was 37 µM (active).
`CCOP(=S)(OCC)Oc1nc(Cl)c(Cl)cc1Cl`: the result (in experiment [13]; in experiment [14]; in experiment [15]; in experiment [16]; in experiment [1]; in the experiment on SRD5A2 (gene 6716)) was inactive. Further, the outcome in experiment [8] and in [17] was inactive.
For the molecule `c1cc[c]([Hg][c]2ccccc2)cc1`, the result (in experiment [1]; in the experiment on SRD5A2 (gene 6716)) was inactive.
In the case of `ClCC(Cl)CCl`, the molecule was classed as inactive in experiment [5], in [7], in experiment [9], in [10] and in experiment [11].
